The source made the active and inactive calls. Rule for the calls: active = hit-call score of the fitted dose curve at least 0.9, where 1 is the maximum; inactive = score below 0.9.

Holding throughout (settings): mRNA level, 48 h; actives raise or lower the signal
Read-out in experiment [1]: Pro-epidermal growth factor (Homo sapiens) (UniProt P01133)
The experiment can be described thus: LTEA_HepaRG_EGF: Life Technologies and Expression Analysis (LTEA) Assay for Epidermal growth factor (EGF) using HepaRG (AID 2283489). The essentials: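 Differentiated human HepaRG cells, plated 48 h then switched to serum-free induction medium, were exposed for 48 h to test chemicals (8-point half-log series, top 100 uM, 0.5% DMSO). EGF mRNA was quantified by qRT-PCR, normalized to ACTB, GAPDH, POLR2A.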

Read-out in experiment [2]: Early growth response protein 1 (EGR1) transcription factor, EGR1 (gene 1958)
The experiment can be described thus: LTEA_HepaRG_EGR1: Life Technologies and Expression Analysis (LTEA) Assay for Early growth response protein 1 (EGR1) transcription factor using HepaRG (AID 2283490). Summed up:
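HepaRG, 48 h exposure, 8-pt half-log series from 100 uM, 0.5% DMSO vehicle; EGR1 transcript by TaqMan qRT-PCR (Fluidigm array), housekeeping-normalized; bidirectional fit relative to DMSO baseline.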

Read-out in experiment [3]: Ezrin (EZR), EZR (gene 7430)
The experiment can be described thus: LTEA_HepaRG_EZR: Life Technologies and Expression Analysis (LTEA) Assay for Ezrin (EZR) using HepaRG (AID 2283491). The essentials: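 Read-out is EZR transcript level by qRT-PCR, normalized to three housekeeping genes and fitted bidirectionally against the DMSO control. Human HepaRG cells received test chemicals for 48 h at eight half-log concentrations up to 100 uM in 0.5% DMSO.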

Read-out in experiment [4]: Cytochrome P450 3A7 (Homo sapiens) (UniProt P24462)
The experiment can be described thus: LTEA_HepaRG_CYP3A7: Life Technologies and Expression Analysis (LTEA) Assay for CYP3A7 using HepaRG (AID 2283492). The essentials:
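HepaRG cells plated 48 h, then dosed in serum-free induction medium for 48 h at 8 concentrations (top 100 uM, half-log steps, 0.5% DMSO). CYP3A7 mRNA by qRT-PCR, normalised to ACTB/GAPDH/POLR2A; bidirectional fit versus DMSO.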

Read-out in another experiment: CYP3A5 (gene 1577)
Kind of experiment: LTEA_HepaRG_CYP3A5: Life Technologies and Expression Analysis (LTEA) Assay for CYP3A5 using HepaRG (AID 2283493). Summed up:
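qRT-PCR read-out: CYP3A5 transcript in HepaRG lysates, housekeeping-normalized (ACTB/GAPDH/POLR2A), fitted bidirectionally against 0.5% DMSO baseline. Exposure 48 h, eight half-log concentrations up to 100 uM, duplicates.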

Read-out in experiment [5]: Fatty Acid-Binding Protein 1 (FABP1), FABP1 (gene 2168)
Kind of experiment: LTEA_HepaRG_FABP1: Life Technologies and Expression Analysis (LTEA) Assay for Fatty Acid-Binding Protein 1 (FABP1) using HepaRG (AID 2283494). The essentials: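 qRT-PCR readout of FABP1 transcript (normalized to three housekeeping genes) after 48 h chemical exposure of HepaRG cells; eight concentrations, half-log steps, max 100 uM, 0.5% DMSO vehicle; gain or loss fitted relative to DMSO baseline.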

Read-out in experiment [6]: Cytochrome P450 4A22 (Homo sapiens) (UniProt Q5TCH4)
The experiment can be described thus: LTEA_HepaRG_CYP4A22: Life Technologies and Expression Analysis (LTEA) Assay for Cytochrome P450 4A22 (CYP4A22) using HepaRG (AID 2283495). Summed up: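 qRT-PCR of CYP4A22 mRNA (Fluidigm TaqMan, normalized to three housekeeping genes) after 48 h chemical exposure of HepaRG cells; 8-point half-log series, top 100 uM, 0.5% DMSO vehicle. Bidirectional curve fitting vs DMSO baseline.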

Read-out in experiment [7]: Cytochrome P450 7A1 (Homo sapiens) (UniProt P22680)
The experiment can be described thus: LTEA_HepaRG_CYP7A1: Life Technologies and Expression Analysis (LTEA) Assay for Cytochrome P450 7A1 (CYP7A1) using HepaRG (AID 2283496). Summed up:
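Using 0.5% DMSO as vehicle and baseline, chemicals were tested in duplicate over an 8-point range from 100 uM on HepaRG cells for 48 h; qRT-PCR signals were normalised to ACTB, GAPDH and POLR2A.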

Read-out in experiment [8]: Glutathione S-Transferase (GSTA2), GSTA2 (gene 2939)
Kind of experiment: LTEA_HepaRG_GSTA2: Life Technologies and Expression Analysis (LTEA) Assay for Glutathione S-Transferase (GSTA2) using HepaRG (AID 2283497). Summed up: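 qRT-PCR readout of GSTA2 transcript, normalized to three housekeeping genes, fitted bidirectionally against 0.5% DMSO baseline. Differentiated HepaRG cells received compound for 48 h at 8 concentrations (top 100 uM, half-log steps).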

Read-out in experiment [9]: Glutamate-cysteine ligase catalytic (GCLC), GCLC (gene 2729)
Kind of experiment: LTEA_HepaRG_GCLC: Life Technologies and Expression Analysis (LTEA) Assay for Glutamate-cysteine ligase catalytic (GCLC) using HepaRG (AID 2283498). The essentials: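 HepaRG, 48 h exposure, 8-pt half-log series from 100 uM, 0.5% DMSO vehicle; TaqMan qRT-PCR for GCLC mRNA, housekeeping-normalized; bidirectional curve fit vs DMSO baseline.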

Read-out in experiment [10]: growth arrest and DNA damage 45 (GADD45G), GADD45G (gene 10912)
The experiment can be described thus: LTEA_HepaRG_GADD45G: Life Technologies and Expression Analysis (LTEA) Assay for growth arrest and DNA damage 45 (GADD45G) using HepaRG (AID 2283499). Summed up:
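Differentiated human HepaRG cells in serum-free induction medium were exposed for 48 h to 8 half-log concentrations up to 100 uM in 0.5% DMSO, in duplicate. GADD45G mRNA was measured by TaqMan qRT-PCR, normalised to ACTB, GAPDH and POLR2A, and fitted bidirectionally against DMSO.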

Read-out in experiment [11]: Glutamate-cysteine ligase regulatory (GCLM), GCLM (gene 2730)
Kind of experiment: LTEA_HepaRG_GCLM: Life Technologies and Expression Analysis (LTEA) Assay for Glutamate-cysteine ligase regulatory (GCLM) using HepaRG (AID 2283500). The essentials:
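HepaRG, 48 h dosing, 100 uM top, half-log x8, 0.5% DMSO vehicle. Readout: GCLM mRNA by TaqMan qRT-PCR, housekeeping-normalized (ACTB/GAPDH/POLR2A). Curves fit bidirectionally vs DMSO baseline.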

Read-out in experiment [12]: Glutathione S-transferase M3 (GSTM3), GSTM3 (gene 2947)
The experiment can be described thus: LTEA_HepaRG_GSTM3: Life Technologies and Expression Analysis (LTEA) Assay for Glutathione S-transferase M3 (GSTM3) using HepaRG (AID 2283501). The essentials:
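Differentiated HepaRG cells in serum-free induction medium were exposed in duplicate for 48 h to 8 half-log concentrations up to 100 uM in 0.5% DMSO. GSTM3 mRNA was measured by TaqMan qRT-PCR, normalized to ACTB/GAPDH/POLR2A, and fitted bidirectionally versus DMSO.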

Read-out in experiment [13]: Heat shock 70 kDa protein 1 (HSPA1A), gene 3303
The experiment can be described thus: LTEA_HepaRG_HSPA1A: Life Technologies and Expression Analysis (LTEA) Assay for Heat shock 70 kDa protein 1 (HSPA1A) using HepaRG (AID 2283502). Summed up: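 HepaRG, 48 h exposure, 8-pt half-log CRC from 100 uM in 0.5% DMSO, duplicates. Readout: TaqMan qRT-PCR of HSPA1A mRNA, housekeeping-normalized (ACTB/GAPDH/POLR2A). Bidirectional fit vs 0.5% DMSO baseline.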

Read-out in experiment [14]: Hypoxia-inducible factor 1-alpha (Homo sapiens) (UniProt Q16665)
Kind of experiment: LTEA_HepaRG_HIF1A: Life Technologies and Expression Analysis (LTEA) Assay for Hypoxia-inducible factor 1 (HIF1A) Trancription factor using HepaRG (AID 2283503). The essentials: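 Gain- or loss-of-signal HIF1A mRNA changes are fitted against a DMSO baseline. HepaRG cultures receive eight concentrations, highest 100 uM, for 48 h in serum-free induction medium with 0.5% DMSO.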

Read-out in experiment [15]: 3-Hydroxy-3-Methylglutaryl-CoA Synthase 2 (HMGCS2), HMGCS2 (gene 3158)
Kind of experiment: LTEA_HepaRG_HMGCS2: Life Technologies and Expression Analysis (LTEA) Assay for 3-Hydroxy-3-Methylglutaryl-CoA Synthase 2 (HMGCS2) using HepaRG (AID 2283504). Summed up: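 Differentiated human HepaRG cells were exposed in duplicate for 48 h in serum-free induction medium to eight concentrations (top 100 uM, half-log steps, 0.5% DMSO). HMGCS2 mRNA was quantified by TaqMan qRT-PCR, normalised to ACTB, GAPDH and POLR2A, then fitted bidirectionally against DMSO.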

Read-out in another experiment: HGF (gene 3082)
The experiment can be described thus: LTEA_HepaRG_HGF: Life Technologies and Expression Analysis (LTEA) Assay for Hepatocyte Growth Facto (HGF) using HepaRG (AID 2283505). Summed up:
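Differentiated human HepaRG cells in serum-free induction medium were exposed in duplicate for 48 h to eight concentrations (top 100 uM, half-log steps, 0.5% DMSO). HGF mRNA was quantified by qRT-PCR, normalized to ACTB, GAPDH and POLR2A.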

Read-out in experiment [16]: Insulin Like Growth Factor 1 (IGF1), IGF1 (gene 3479)
The experiment can be described thus: LTEA_HepaRG_IGF1: Life Technologies and Expression Analysis (LTEA) Assay for Insulin Like Growth Factor 1 (IGF1) using HepaRG (AID 2283506). The essentials: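 qRT-PCR readout of IGF1 mRNA, normalized to three housekeeping genes, after 48 h chemical exposure of HepaRG cells. Concentrations: 8-point half-log series, top 100 uM, 0.5% DMSO vehicle. Gain or loss fitted against DMSO baseline.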

Read-out in experiment [17]: Insulin-like growth factor-binding protein 1 (IGFBP1), IGFBP1 (gene 3484)
Kind of experiment: LTEA_HepaRG_IGFBP1: Life Technologies and Expression Analysis (LTEA) Assay for Insulin-like growth factor-binding protein 1 (IGFBP1) using HepaRG (AID 2283508). The essentials: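 Differentiated human HepaRG cells in serum-free induction medium were exposed in duplicate for 48 h to eight concentrations, top 100 uM with half-log dilutions, in 0.5% DMSO. Transcript levels came from qRT-PCR normalised to ACTB, GAPDH and POLR2A, fitted bidirectionally against DMSO.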

Read-out in experiment [18]: Interleukin 6 (IL6), IL6 (gene 3569)
Kind of experiment: LTEA_HepaRG_IL6: Life Technologies and Expression Analysis (LTEA) Assay for Interleukin 6 (IL6) using HepaRG (AID 2283509). The essentials: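 qRT-PCR read-out of IL6 transcript, normalized to three housekeeping genes, after 48 h chemical exposure of HepaRG cells; 8-point half-log series, top 100 uM, 0.5% DMSO vehicle. Bidirectional curve fitting against DMSO baseline.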

Cytochrome P450 3A7 (Homo sapiens), sequence (P24462 whole entry, looked up): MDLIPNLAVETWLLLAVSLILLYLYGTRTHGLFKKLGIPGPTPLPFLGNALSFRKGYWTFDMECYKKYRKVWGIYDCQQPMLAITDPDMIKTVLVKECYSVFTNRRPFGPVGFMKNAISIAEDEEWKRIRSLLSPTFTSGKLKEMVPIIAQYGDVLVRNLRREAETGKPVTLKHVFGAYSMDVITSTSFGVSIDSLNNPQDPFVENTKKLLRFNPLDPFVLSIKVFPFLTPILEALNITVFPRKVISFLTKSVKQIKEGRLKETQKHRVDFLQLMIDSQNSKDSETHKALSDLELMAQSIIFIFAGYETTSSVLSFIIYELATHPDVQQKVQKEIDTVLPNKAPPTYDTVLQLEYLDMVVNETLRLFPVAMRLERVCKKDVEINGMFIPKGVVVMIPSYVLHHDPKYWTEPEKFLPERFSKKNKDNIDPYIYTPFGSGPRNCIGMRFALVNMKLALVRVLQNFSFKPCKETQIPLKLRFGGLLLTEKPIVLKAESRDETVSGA
Hypoxia-inducible factor 1-alpha (Homo sapiens), sequence (Q16665 whole entry, looked up): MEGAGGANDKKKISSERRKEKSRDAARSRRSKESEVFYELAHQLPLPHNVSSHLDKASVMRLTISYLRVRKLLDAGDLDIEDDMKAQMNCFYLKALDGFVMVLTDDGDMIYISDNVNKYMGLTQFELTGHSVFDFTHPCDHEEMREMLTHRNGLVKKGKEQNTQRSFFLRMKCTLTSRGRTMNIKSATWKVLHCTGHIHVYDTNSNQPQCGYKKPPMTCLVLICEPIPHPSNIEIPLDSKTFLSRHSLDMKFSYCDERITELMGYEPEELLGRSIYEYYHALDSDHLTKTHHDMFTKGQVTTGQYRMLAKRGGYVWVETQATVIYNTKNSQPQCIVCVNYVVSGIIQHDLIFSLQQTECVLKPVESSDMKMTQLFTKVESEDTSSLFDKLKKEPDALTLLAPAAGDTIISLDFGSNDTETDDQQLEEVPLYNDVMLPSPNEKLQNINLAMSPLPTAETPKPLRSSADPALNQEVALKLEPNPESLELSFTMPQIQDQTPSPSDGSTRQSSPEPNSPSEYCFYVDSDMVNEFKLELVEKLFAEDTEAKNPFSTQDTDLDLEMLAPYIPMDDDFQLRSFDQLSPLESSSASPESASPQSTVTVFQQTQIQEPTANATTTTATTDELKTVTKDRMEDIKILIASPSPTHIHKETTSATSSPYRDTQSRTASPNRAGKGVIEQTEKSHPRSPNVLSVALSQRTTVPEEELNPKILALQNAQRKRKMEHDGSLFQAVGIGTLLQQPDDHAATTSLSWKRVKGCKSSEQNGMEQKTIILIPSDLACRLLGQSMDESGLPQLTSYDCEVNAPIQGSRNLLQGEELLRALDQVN

`Cn1sc(Cl)cc1=O`: the call (in experiment [1]; in experiment [2]; in [3]; in experiment [4]; in the experiment with CYP3A5 (gene 1577); in experiment [5]) was inactive. For the same molecule, the result in experiment [6], in experiment [7], in experiment [8], in experiment [9], in [10] and in experiment [11] was inactive. Besides, the molecule was called inactive (in experiment [12]; in [13]; in [14]; in experiment [15]; in the experiment with HGF (gene 3082); in [16]). Besides, the call in [17] and in experiment [18] was inactive.
For the molecule `O=C(Nc1ccc2[nH]ccc2c1)c1cc2cc(F)ccc2n1Cc1cccc(F)c1`, the molecule was called inactive (in experiment [1]; in experiment [2]; in experiment [10]; in experiment [12]; with HGF (gene 3082)). The AC50 in experiment [3] is 9.92 µM (active); in [4], 75.6 µM (active); with CYP3A5 (gene 1577), 92.9 µM (active); in experiment [5], 23.9 µM (active); in experiment [6] it was 22.3 µM (active); in [7], 30.7 µM (active). The half-maximal activity concentration (AC50) in experiment [8] was 31.2 µM (active); in [9] it was 23.6 µM (active); in [11] it was 27.8 µM (active); in experiment [13] it was 90.7 µM (active); in experiment [14], 84.5 µM (active); in experiment [15], 30.2 µM (active). For the same molecule, the half-maximal activity concentration (AC50) in experiment [16] was 33.1 µM (active); in experiment [17], 27.2 µM (active); in [18], 50 µM (active).
`O=C1C2(Cl)C3(Cl)C4(Cl)C(Cl)(Cl)C5(Cl)C3(Cl)C1(Cl)C5(Cl)C24Cl` (stereo not given): the outcome (in experiment [1]; in [4]; in experiment [12]; in the experiment with HGF (gene 3082)) was inactive. For the same molecule, the AC50 in [2] was 95.5 µM (active); in [3] it was 91.3 µM (active); in the experiment with CYP3A5 (gene 1577), 92.4 µM (active); in experiment [5], 93.5 µM (active); in [6], 24.1 µM (active); in experiment [7] it was 20.6 µM (active). Also, the AC50 is 22.9 µM (active) in experiment [8]; 93.3 µM (active) in experiment [9]; 59 µM (active) in experiment [10]; 88.5 µM (active) in [11]; 91.9 µM (active) in [13]; 92.5 µM (active) in experiment [14]. Besides, the concentration at half-maximal activity (AC50) was 24.2 µM (active) in experiment [15], 23.8 µM (active) in experiment [16], 84 µM (active) in experiment [17] and 91.7 µM (active) in experiment [18].
For the molecule `C=CC(=O)OCCCCCC(C)C`, the molecule was classed as inactive (in experiment [1]; in experiment [2]; in [3]; in experiment [4]; with CYP3A5 (gene 1577); in [5]). Further, the call in experiment [6], in [7], in experiment [8], in experiment [9], in experiment [10] and in experiment [11] was inactive. In addition, the call (in experiment [12]; in [13]; in experiment [14]; in experiment [15]; with HGF (gene 3082); in experiment [16]) was inactive. The call in [17] and in experiment [18] was inactive.

For the origin of these results see PubChem BioAssay (EPA / NIEHS).
